Reference: the supplement of paper PMC10849652
Of roughly 8,800 targets only a part is listed; those with a hit were picked by preference. About 0.5% of all pairs of compound and target were hits. A number with no mark means an inactive call.

Legend:
Assay in all cases: log2 fold change, soluble protein after heating vs DMSO (PISA); higher = thermal stabilisation; K562 lysate, 10 uM; active = over 0.2 and 3.5 SD of the protein, either way, in both replicates (recomputed)
[1] = compound: CCCS(=O)(=O)Nc1ccc(F)c(C(=O)c2c[nH]c3ncc(Cl)cc23)c1F
Method in brief: (§1)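 Quantification was by TMTpro 16plex LC-MS/MS with equalised channel sums, applied to the supernatant after 21,000xg for 90 min. Samples were crude K562 extract at 1 mg/mL protein in PBS pH 7.4 with 1 mM MgCl2, treated with 10 μM compound for 30 min, heated for 3 min across 48°C-58°C, pooled and brought to 0.5% NP-40 at 4°C. Values are log-two fold changes in thermal stability relative to solvent controls, from duplicates.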

barasertib = compound: CCN(CCCOc1ccc2c(Nc3cc(CC(=O)Nc4cccc(F)c4)[nH]n3)ncnc2c1)CCOP(=O)(O)O [barasertib]
Method in brief: as §1

[2] = compound: CC[C@@H]1C(=O)N(C)c2cnc(Nc3ccc(C(=O)NC4CCN(C)CC4)cc3OC)nc2N1C1CCCC1
Method in brief: as §1

volasertib = compound: CC[C@@H]1C(=O)N(C)c2cnc(Nc3ccc(C(=O)N[C@H]4CC[C@H](N5CCN(CC6CC6)CC5)CC4)cc3OC)nc2N1C(C)C [volasertib]
Method in brief: as §1

[3] = compound: CCn1c(C(=O)N(C2CC2)C2CC2)cc2c3c(ncn3C)c(Nc3cc(C)n(C)n3)nc21
Method in brief: as §1

[4] = compound: CCn1cc(-c2ccnc3[nH]c(-c4cccc(CN(C)C)c4)cc23)c(-c2ccc(NC(=O)N(C)C)cc2)n1
Method in brief: as §1

[5] = compound: CN1CCC(CNc2ccc3ncc(-c4cccc(OC(F)(F)F)c4)n3n2)CC1
Method in brief: as §1

saracatinib = compound: CN1CCN(CCOc2cc(OC3CCOCC3)c3c(Nc4c(Cl)ccc5c4OCO5)ncnc3c2)CC1 [saracatinib]
Method in brief: as §1

sotrastaurin = compound: CN1CCN(c2nc(C3=C(c4c[nH]c5ccccc45)C(=O)NC3=O)c3ccccc3n2)CC1 [sotrastaurin]
Method in brief: as §1

vemurafenib = compound: CCCS(=O)(=O)Nc1ccc(F)c(C(=O)c2c[nH]c3ncc(-c4ccc(Cl)cc4)cc23)c1F [vemurafenib]
Method in brief: as §1

Chain of UniProt Q9UJA2 (Q9UJA2 whole entry, looked up): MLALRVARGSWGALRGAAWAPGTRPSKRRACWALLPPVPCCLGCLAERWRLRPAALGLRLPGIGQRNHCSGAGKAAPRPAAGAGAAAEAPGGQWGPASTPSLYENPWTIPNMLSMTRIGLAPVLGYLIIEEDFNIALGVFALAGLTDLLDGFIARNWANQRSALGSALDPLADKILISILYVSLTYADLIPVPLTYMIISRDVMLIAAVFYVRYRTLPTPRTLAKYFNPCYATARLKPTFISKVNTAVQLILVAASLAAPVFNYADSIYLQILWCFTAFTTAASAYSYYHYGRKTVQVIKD
Chain of UniProt O75534 (O75534 whole entry, looked up): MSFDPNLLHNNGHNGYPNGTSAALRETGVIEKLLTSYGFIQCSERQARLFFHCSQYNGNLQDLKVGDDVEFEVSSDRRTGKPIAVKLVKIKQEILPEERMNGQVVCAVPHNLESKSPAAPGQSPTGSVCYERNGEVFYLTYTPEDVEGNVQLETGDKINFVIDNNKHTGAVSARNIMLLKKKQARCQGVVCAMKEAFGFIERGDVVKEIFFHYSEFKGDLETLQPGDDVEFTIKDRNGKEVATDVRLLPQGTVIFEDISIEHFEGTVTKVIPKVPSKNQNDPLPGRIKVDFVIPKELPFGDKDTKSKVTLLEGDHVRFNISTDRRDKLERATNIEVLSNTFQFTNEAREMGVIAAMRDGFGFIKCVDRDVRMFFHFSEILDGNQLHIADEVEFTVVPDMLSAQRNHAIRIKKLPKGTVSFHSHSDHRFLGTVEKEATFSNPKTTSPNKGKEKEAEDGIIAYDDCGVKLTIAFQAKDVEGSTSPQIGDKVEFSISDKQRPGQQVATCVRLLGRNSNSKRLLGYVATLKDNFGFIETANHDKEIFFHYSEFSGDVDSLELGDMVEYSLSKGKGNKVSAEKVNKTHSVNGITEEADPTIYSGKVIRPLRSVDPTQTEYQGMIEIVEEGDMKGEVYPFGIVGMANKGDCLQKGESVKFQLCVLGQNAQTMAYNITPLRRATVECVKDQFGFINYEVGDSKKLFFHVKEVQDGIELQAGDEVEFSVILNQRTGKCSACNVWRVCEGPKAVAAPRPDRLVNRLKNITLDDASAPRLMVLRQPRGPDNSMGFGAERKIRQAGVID
Chain of UniProt P53355 (P53355 whole entry, looked up): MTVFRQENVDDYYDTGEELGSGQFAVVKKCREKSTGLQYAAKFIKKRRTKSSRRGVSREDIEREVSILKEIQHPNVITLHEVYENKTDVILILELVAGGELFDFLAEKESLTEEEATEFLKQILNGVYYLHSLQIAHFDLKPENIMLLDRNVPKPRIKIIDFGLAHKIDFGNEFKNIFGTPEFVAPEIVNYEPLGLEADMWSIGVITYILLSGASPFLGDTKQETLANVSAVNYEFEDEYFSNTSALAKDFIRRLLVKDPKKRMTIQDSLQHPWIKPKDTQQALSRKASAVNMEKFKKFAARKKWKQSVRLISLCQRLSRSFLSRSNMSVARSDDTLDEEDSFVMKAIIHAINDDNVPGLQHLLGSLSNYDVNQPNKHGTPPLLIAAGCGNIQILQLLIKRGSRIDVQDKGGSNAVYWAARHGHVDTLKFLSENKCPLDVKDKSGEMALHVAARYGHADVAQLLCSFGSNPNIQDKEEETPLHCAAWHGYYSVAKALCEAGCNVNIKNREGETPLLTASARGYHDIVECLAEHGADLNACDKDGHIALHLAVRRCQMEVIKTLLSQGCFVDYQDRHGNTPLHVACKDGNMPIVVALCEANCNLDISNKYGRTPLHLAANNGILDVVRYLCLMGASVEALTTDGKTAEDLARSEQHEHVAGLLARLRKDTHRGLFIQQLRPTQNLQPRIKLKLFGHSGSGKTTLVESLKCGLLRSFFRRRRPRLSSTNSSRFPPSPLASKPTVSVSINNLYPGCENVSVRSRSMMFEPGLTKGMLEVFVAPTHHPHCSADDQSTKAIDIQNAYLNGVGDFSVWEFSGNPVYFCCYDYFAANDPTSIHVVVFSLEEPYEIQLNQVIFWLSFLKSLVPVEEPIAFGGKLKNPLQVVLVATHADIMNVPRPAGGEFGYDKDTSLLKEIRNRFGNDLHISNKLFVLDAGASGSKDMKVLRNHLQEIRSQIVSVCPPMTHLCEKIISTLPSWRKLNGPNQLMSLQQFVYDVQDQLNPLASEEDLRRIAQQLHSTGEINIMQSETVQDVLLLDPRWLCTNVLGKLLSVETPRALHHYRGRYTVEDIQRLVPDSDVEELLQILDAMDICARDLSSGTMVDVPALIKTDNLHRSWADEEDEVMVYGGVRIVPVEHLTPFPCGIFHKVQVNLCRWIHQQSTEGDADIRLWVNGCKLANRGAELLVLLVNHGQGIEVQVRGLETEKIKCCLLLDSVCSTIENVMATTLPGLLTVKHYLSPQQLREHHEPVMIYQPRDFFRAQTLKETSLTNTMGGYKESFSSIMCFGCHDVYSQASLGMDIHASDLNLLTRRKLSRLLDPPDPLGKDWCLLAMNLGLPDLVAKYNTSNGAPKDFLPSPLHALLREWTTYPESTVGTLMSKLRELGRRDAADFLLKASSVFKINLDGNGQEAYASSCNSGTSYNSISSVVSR
Chain of UniProt Q6UX07 (Q6UX07 whole entry, looked up): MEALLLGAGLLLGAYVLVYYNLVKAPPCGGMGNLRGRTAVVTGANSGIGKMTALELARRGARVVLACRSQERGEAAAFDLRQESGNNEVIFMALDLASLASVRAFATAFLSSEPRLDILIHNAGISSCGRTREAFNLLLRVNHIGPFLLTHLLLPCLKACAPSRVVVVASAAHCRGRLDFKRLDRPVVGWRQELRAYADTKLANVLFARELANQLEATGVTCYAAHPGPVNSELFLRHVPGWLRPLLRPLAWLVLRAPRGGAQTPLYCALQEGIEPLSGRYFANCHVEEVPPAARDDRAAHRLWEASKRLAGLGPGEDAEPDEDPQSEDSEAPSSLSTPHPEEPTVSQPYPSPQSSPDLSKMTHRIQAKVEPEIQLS
Chain of UniProt Q16527 (Q16527 whole entry, looked up): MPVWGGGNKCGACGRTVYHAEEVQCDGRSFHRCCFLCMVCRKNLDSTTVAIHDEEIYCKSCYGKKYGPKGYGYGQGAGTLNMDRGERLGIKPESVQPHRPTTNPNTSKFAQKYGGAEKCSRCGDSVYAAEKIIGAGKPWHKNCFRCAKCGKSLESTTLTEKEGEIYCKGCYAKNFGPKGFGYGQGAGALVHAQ
Chain of UniProt P24311 (P24311 whole entry, looked up): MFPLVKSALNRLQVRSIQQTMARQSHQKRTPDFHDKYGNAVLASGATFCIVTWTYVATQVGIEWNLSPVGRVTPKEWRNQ
Chain of UniProt Q08345 (Q08345 whole entry, looked up): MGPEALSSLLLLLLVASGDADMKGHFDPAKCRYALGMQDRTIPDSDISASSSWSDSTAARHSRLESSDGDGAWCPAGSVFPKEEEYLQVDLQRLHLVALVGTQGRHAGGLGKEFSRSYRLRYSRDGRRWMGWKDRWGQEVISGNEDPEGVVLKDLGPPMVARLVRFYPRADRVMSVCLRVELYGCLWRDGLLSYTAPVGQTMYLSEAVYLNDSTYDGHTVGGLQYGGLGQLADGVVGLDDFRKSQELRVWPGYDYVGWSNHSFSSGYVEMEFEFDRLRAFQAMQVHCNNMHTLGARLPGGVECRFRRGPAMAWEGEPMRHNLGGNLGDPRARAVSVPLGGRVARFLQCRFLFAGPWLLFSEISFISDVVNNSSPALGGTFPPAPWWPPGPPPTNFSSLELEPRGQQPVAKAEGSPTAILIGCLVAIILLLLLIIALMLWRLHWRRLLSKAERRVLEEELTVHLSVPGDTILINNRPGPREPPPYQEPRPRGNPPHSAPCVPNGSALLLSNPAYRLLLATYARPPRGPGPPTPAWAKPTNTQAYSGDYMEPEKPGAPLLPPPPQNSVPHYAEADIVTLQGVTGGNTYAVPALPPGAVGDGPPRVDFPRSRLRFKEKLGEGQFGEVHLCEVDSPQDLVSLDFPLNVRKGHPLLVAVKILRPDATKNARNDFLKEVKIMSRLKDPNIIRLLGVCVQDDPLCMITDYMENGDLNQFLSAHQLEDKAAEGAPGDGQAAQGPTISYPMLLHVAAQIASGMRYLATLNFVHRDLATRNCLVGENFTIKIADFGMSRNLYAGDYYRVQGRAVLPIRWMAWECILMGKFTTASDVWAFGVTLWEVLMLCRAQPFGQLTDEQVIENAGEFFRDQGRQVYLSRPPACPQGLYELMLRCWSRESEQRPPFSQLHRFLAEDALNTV
Chain of UniProt Q6ZWL3 (Q6ZWL3 whole entry, looked up): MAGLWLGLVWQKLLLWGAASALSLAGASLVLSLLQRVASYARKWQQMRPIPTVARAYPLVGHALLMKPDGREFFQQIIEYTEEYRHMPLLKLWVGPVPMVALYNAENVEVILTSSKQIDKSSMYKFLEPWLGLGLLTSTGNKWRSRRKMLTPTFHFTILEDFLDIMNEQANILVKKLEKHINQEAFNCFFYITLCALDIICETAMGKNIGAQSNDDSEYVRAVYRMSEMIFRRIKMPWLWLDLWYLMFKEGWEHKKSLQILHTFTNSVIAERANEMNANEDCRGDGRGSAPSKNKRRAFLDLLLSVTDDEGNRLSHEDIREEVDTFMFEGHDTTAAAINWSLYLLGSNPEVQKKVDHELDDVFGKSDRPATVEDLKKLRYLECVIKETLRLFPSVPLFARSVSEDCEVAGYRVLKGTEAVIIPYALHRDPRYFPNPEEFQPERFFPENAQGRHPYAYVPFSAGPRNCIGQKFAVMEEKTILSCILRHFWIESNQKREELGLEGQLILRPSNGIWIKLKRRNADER
Chain of UniProt O95715 (O95715 whole entry, looked up): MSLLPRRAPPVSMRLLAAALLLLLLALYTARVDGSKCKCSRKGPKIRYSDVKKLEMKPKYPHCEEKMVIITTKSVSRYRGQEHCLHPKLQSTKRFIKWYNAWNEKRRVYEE
Chain of UniProt Q9BSY9 (Q9BSY9 whole entry, looked up): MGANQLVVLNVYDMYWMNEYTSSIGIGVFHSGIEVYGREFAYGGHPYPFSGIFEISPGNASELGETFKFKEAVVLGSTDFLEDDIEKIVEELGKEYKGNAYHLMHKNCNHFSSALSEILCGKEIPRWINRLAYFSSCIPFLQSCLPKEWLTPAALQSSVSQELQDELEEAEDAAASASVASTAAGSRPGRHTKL

Target	log2 fold change [1]	log2 fold change (barasertib)	log2 fold change [2]	log2 fold change (volasertib)	log2 fold change [3]	log2 fold change [4]	log2 fold change [5]	log2 fold change (saracatinib)	log2 fold change (sotrastaurin)	log2 fold change (vemurafenib)
CLIP1 isoform 2 (UniProt P30622)	0.112	-0.083	0.073	0.055	-0.04	-0.488	0.02	0.028	-0.026	
DESI2 (UniProt Q9BSY9)			0.089			0.116	-0.113			0.064
CXCL14 (UniProt O95715)		0.079	0.189							0.252
DONSON (UniProt Q9NYP3)	0.017	-0.03		0.026	-0.036	-0.026	-0.206	0.013	0.016	
DAPK1 isoform 3 (UniProt P53355)	-0.203			-0.138	0.022	0.138	-0.04	0.022	-0.039	0.047
CYP2S1 isoform 2 (UniProt Q96SQ9)	0.136		0.119	0.038	0.063			0.017	0.081	0.062
COL12A1 (UniProt Q99715)	0.178		0.194	-0.139				0.063	-0.233	0.239
CIC (UniProt I3L1Q4)		-0.169								
CLIP1, A0A3B3ITA2					-0.015	-0.515	0.634 (active)		-0.021	-0.026
CYP4V2 (UniProt Q6ZWL3)	-0.021	-0.021		0.05	-0.12			-0.076	-0.17	
CSRP2 (UniProt Q16527)		0.078	0.052			0.09	0.126		-0.351 (active)	
COL6A3 (UniProt P12111)		0.347			0.086	0.254	-0.19	-0.039	0.031	
DDR1 isoform 5 (UniProt Q08345)		0.169	0.064		0.013	0.043	-0.479 (active)	-0.142	-0.019	
CNK3/IPCEF1 isoform 2 (UniProt G9CGD6)			0.056		0.078	-1.81 (active)	0.506	0.053		-0.062
CRLS1 (UniProt Q9UJA2)	0.063	0.014		0.005	0.017	0.022	-0.301		-0.008	
DHRS13 (UniProt Q6UX07)	0.291	0.236		-0.274	0.077			-0.031	0.095	
DALRD3 (UniProt Q5D0E6)	-0.025		-0.095	-0.041		0.003	0.144			-0.033
CHMP4A (UniProt H0YIN6)	0.049	-0.012		0.024	-0.495	-0.274	0.158	0.201	-0.088	
CSAD isoform 3 (UniProt Q9Y600)		0.456 (active)			0.001				-0.003	
CSDE1 isoform 3 (UniProt O75534)	-0.014	0.05		-0.193	0.113	-0.064	-0.104		0.07	
DNAJC24 (UniProt Q6P3W2)	-0.038		0.017	0.027	0.002	0.196	-0.309 (active)	-0.013	-0.032	0.141
DBF4 (UniProt Q9UBU7)		0.054	-0.015		0.001	-0.003	-0.245	0.001	-0.004	0.001
DNM2 isoform 4 (UniProt P50570)	-0.001		-0.018	-0.031	-0.014	-0.153	0.021	-0.047	-0.031	
CUX1 isoform 2 (UniProt Q13948)	0.084		-0.087	-0.001	0.019	0.06	-0.34	-0.054	0.081	0.013
COX7B (UniProt P24311)	-0.047		-0.01	0.004	-0.051	0.047	-0.013	-0.062	-0.028	0.014
DHX32 (UniProt Q7L7V1)			-0.026		-0.106	0.137	0.003		-0.011	0.173
CPLX1 (UniProt O14810)	0.057		-0.026	0.029	-0.074			0.893 (active)		0.034
CSNK1A1 isoform 3 (UniProt P48729)					-0.199			-0.175		
DNA2 (UniProt P51530)			-0.053		0.051	0.03	0.022	0.008	0.073	-0.094
